This passage reports max response and Potency results from PubChem BioAssay AID651814 (National Center for Advancing Translational Sciences (NCATS), 2012).

SMILES strings stand for the structures. Among all 2,100 compounds or so, about 590 (28%) were called active. About 42% were inconclusive and are not listed. Calls follow the shape of the dose curve; as a rule, active = well fitted inhibition curve with a large enough effect; inconclusive = small, poorly fitted or top-dose-only effect; inactive = flat fitted curve, though single readings scatter. The list shows a part of the results.
Potency is read from the fitted curve at half-maximal effect.

Sequence of DNA dC->dU-editing enzyme APOBEC-3F (Homo sapiens) (Q8IUX4 whole entry, looked up): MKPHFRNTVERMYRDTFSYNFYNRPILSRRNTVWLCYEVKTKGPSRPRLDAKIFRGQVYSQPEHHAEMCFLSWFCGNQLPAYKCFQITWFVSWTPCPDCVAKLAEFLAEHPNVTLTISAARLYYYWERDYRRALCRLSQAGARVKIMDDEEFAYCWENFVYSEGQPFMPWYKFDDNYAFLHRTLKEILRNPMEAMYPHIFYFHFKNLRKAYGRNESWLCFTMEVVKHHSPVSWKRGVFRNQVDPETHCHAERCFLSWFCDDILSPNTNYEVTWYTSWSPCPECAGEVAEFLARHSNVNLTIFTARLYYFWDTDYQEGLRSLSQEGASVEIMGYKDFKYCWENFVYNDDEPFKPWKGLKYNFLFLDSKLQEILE

The assay has as its target DNA dC->dU-editing enzyme APOBEC-3F (Homo sapiens) (UniProt Q8IUX4). As to the kind of experiment: qHTS for inhibitors of Vif-A3F interactions: Cherry picks. Also: nearly all actives have a fitted effect of over 70% in size.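 As to max response: % of control where 0% means no effect; active compounds raise eYFP fluorescence by blocking Vif-driven A3F loss.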 As to conditions: HeLa A3F-eYFP + Vif (tagged APOBEC3F with the HIV-1 protein that degrades it), eYFP fluorescence, 24 h. The method in brief: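 HeLa cells stably expressing A3F-eYFP plus Vif, cultured overnight, then exposed to compounds at several concentrations for 24 h at 37 deg C. Reduced Vif-driven degradation read as rising eYFP fluorescence (488 nm ex/500-530 nm em) by laser-scanning cytometry; MG132 as positive control.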
As for `CC(C)Cn1c(N)c(C(=O)COC(=O)c2ccc([N+](=O)[O-])o2)c(=O)n(C)c1=O`, the max response is 3.32% (inactive). Still for that read-out and setting: the same measure for `C=CCN=c1scc(-c2ccc(F)cc2)n1/N=C/c1ccccn1`: 5.22% (inactive). The same measure, in the same setting: in the case of `c1ccc2c(c1)nc(NCC1CCCO1)c1nnnn12` (centres undefined) it was -11.8% (inactive). On to `Cc1ccc(C)c2nc3sc(C(=O)N4CCOCC4)c(N)c3cc12`, for which the Potency was 12.5 µM (active).

On to `Cc1ccc2c(c1)Sc1c(ccc3ccccc13)N2`, for which the Potency was 16.4 µM (active). The same measure, in the same setting: in the case of `Cc1cc(C)c(NC(=O)Cn2c(=O)n(Cc3ccc(C(=O)NCc4ccco4)cc3)c(=O)c3sccc32)c(C)c1` it was 14.6 µM (active).

Turning to `O=C1c2cccc3c(N4CCCCC4)ccc(c23)C(=O)N1CCO`, the Potency was 15.8 µM (active). For the molecule `Cc1cc(N2CCN(C)CC2)ccc1NC(=O)c1c2c(nc3ccccc13)CCN(Cc1ccccc1)C2`, the max response was -29.2% (inactive). As for `N#CC(C(=O)NCc1ccccc1)c1nc2ccccc2nc1N1CCCC1` (centres undefined), the max response is -25.3% (inactive). Turning to `CN(C)c1ccc(/C=C/c2nc3ccccc3c(=O)n2CCO)cc1`, the Potency is 20.6 µM (active).

As to `COC(=O)c1sc2nc(CSc3ccc(Br)cc3)[nH]c(=O)c2c1C`, the max response is -22% (inactive). Take `CCN(CC)c1ccc2c(c1)OC(N)=C(C#N)C2c1cccnc1` (centres undefined): the Potency is 17.7 µM (active).

As for `CCNc1cc(N2CCN(C3CCCCC3)CC2)c2noc3c2c1C(=O)c1ccccc1-3`, the Potency is 18.4 µM (active). For the molecule `CCN(CC)c1ccc(NC(=O)CSc2nc(C3CC3)nc3ccccc23)cc1C`, the max response was -22.1% (inactive). The same measure, in the same setting: the same measure for `COC(=O)[C@@]1(Cc2ccccc2)[C@@H]2C(=CC(=O)[C@H]2CC(=O)C(=O)N(C)C)CN1C(=O)c1ccccc1`: -26.2% (inactive). Still for that read-out and setting: the same measure for `O=S(=O)(Nc1nc2n(n1)C(c1ccccc1)C=C(c1ccc(Cl)cc1)N2)c1ccccc1` (centres undefined): -9.71% (inactive). Same read-out and setting: in the case of `Cc1cc(/C=N/NC(=O)c2cc3ccccc3o2)c(C)n1C` it was -15.8% (inactive). For `O=C(Nc1ccc(N2CCOCC2)cc1)c1cccc2ccccc12`, the max response is -29.2% (inactive).

Consider `CCCCN(CCCC)c1ccc(/C=C/c2ccnc3ccccc23)cc1`, for which the Potency is 20.6 µM (active). As for `CSc1ccccc1NC(=O)COC(=O)/C=C/c1ccco1`, the max response was -23.1% (inactive). For the molecule `CN1CCc2c(sc(NC(=O)CSc3ccc(F)cc3)c2-c2nc3ccccc3s2)C1`, the Potency was 7.31 µM (active). The same measure, in the same setting: in the case of `N#C/C(=C\c1ccc(-c2ccc(F)cc2F)o1)c1nc2ccccc2[nH]1` it was 20.6 µM (active). On the same count and under the same terms, in the case of `Cc1cc2nc3c(=O)n(C4CCCCC4)c(=O)[nH]c3nc2cc1N` it was 16.4 µM (active); in that of `Cc1ccc(C2C(C(=O)c3cccs3)=C(O)C(=O)N2c2nnc(C)s2)cc1` (centres undefined), 19.8 µM (active). Turning to `Cc1nnc(NC(=O)c2sc3nc(-c4cccs4)cc(C(F)(F)F)c3c2N)s1`, the Potency was 7.31 µM (active). Same read-out and setting: the same measure for `Cc1ccnc(N/C=C(\C#N)c2nc(-c3cccc(Br)c3)cs2)c1`: 11.2 µM (active). With `Cc1cc(/C=C/c2ccnc3ccccc23)ccc1N(C)C`, the Potency was 8.2 µM (active).

Turning to `COc1ccc2nccc(/C=C/c3ccc(N(C)C)cc3)c2c1`, the Potency is 23.1 µM (active).

Turning to `CCN(CC)c1nc2ccccc2nc1C(C#N)C(=O)NCCc1ccccc1` (centres undefined), the Potency is 3.66 µM (active). Turning to `CC(=O)c1cc2c(cc1NS(=O)(=O)c1ccc(C)cc1)OCCO2`, the max response was -26.6% (inactive). `COc1ccc(NC(=O)/C(C#N)=C/C=C/c2ccco2)cc1`: the max response is -30% (inactive). Regarding `Cc1cc(N(C)C)c(C)cc1/C=C/c1ccnc2ccccc12`, the Potency was 18.4 µM (active). `CC(=O)c1cc(NC(=O)c2ccc(C)cc2)c(=O)oc1/C=C/N(C)C`: the Potency was 20.6 µM (active). Consider `COc1ccccc1NS(=O)(=O)c1cc([N+](=O)[O-])ccc1N/N=C/c1sc(N2CCOCC2)nc1-c1ccccc1`, for which the Potency was 2.06 µM (active). Consider `CN(C)CCCNc1cc(N2CCN(C3CCCCC3)CC2)c2noc3c2c1C(=O)c1ccccc1-3`, for which the Potency is 9.2 µM (active).

Take `CCN(CC)C(=O)CSC(Nc1cccc(F)c1)=C(C#N)C#N`: the max response was -4.73% (inactive).

As for `CC(C)c1cccc(-c2ccc3c(c2)S(=O)(=O)c2cccc(C(=O)NCc4ccccc4)c2C3=O)c1`, the max response was -28.2% (inactive).

With `COC1=C(OC)C(=O)C(Sc2ccc3ccccc3c2)=CC1=O`, the max response was -9.94% (inactive). Take `O=C(C(=O)N1CCN(c2ccccc2Cl)CC1)c1c[nH]c2ccccc12`: the max response was 2.85% (inactive). Regarding `Cc1ccc2nc(/C(C#N)=C/c3ccc(-c4ccc(C(=O)OC(C)C)cc4)o3)[nH]c2c1`, the Potency was 2.06 µM (active).

Turning to `COc1cccc(C(=O)c2sc3nc(-c4ccccc4)cc(C(F)(F)F)c3c2N)c1`, the Potency is 1.46 µM (active). For `COc1ccc(C(=O)c2sc3nc4c(c(C(F)(F)F)c3c2N)CN(C(C)=O)CC4)cc1OC`, the Potency is 23.1 µM (active). Take `N#Cc1c(-c2ccccc2F)cc(C2CC2)nc1SCC(=O)c1cccs1`: the Potency is 17.7 µM (active). As to `CCn1c(O)c(/C=N/NC(=O)c2ccncc2)c(=O)n(CC)c1=S`, the max response was -6.26% (inactive). In the case of `N#C/C(=C/c1ccc(N2CCCCCC2)o1)c1cccc(F)c1`, the max response was -26.2% (inactive).

For `N#C/C(=C/c1ccc(-c2ccc([N+](=O)[O-])cc2)o1)C(=O)Nc1nc(-c2cccs2)cs1`, the max response was -8.39% (inactive). In the case of `Cc1ccc(Cl)cc1NC(=O)Nc1cn(CC(C)C)c(=O)c2ccccc12`, the max response was -13.3% (inactive). In the case of `O=C(NC1C/C(=N/O)c2cc3c(cc21)OCO3)C(F)(F)F` (centres undefined), the max response was 0.0424% (inactive). Regarding `COc1ccccc1N1N=C(c2ccc([N+](=O)[O-])cc2)CC1c1ccccc1` (centres undefined), the Potency is 1.12 µM (active).

Turning to `CCOC(=O)c1c(CN(CC)CC)n(-c2ccccc2)c2ccc(O)cc12`, the max response was 0.203% (inactive). `O=C(NC1CC1)c1cccc2c1C(=O)c1ccc(N3CCC(Cc4ccccc4)CC3)cc1S2(=O)=O`: the Potency was 20.6 µM (active). Same read-out and setting: the same measure for `C=C(/C=C/c1ccc(N(C)C)cc1)c1nc2ccccc2s1`: 14.6 µM (active). For the molecule `C[n+]1ccc(/C=C/c2cc[n+](C)c3ccccc23)c2ccccc21`, the Potency was 11.6 µM (active). As to `COc1ccc(NC(=O)C2Cc3c(-c4ccc(NC(C)=O)cc4)ccnc3O2)cn1` (centres undefined), the max response is -27.7% (inactive). As for `CCn1c(O)c(/C=N/N=C/c2ccc(OC)cc2)c2cc(C3=NNC(=O)CC3)ccc21`, the Potency was 6.51 µM (active). Consider `Cc1nc(NC(=O)/C=C/c2ccco2)sc1C`, for which the max response is -21.9% (inactive). On to `CCOc1ccccc1Nc1nnc(-c2cc3cc(OC)ccc3oc2=O)s1`, for which the Potency was 7.31 µM (active). On the same count and under the same terms, the same measure for `COc1ccc2nc3ccccc3nc2c1NC(=O)c1ccc(Cl)cc1`: 16.4 µM (active). For the molecule `COc1ccc(NC(=O)CN2C(=O)C3(SCC(=O)N3c3ccccc3)c3ccccc32)cc1Cl` (centres undefined), the max response was -11.4% (inactive). Regarding `Cc1ccc(N=C2NC(=O)/C(=C/c3cccn3C)S2)cc1`, the Potency is 9.94 µM (active).

For the molecule `O=C(NC(=S)Nc1ccccc1N1CCCCC1)c1ccccc1`, the max response was -2.38% (inactive). For the molecule `COc1ccc2nc3sc(C(=O)Nc4cc(Cl)c(OC)cc4OC)cc3cc2c1`, the max response was -28.2% (inactive). `O=C(Cn1cnc2c(cnn2-c2ccc(F)cc2)c1=O)NCc1ccco1`: the max response was -25.6% (inactive). Still for that read-out and setting: in the case of `O=C(NCc1ccco1)C1Cc2c(-c3cccc(F)c3)ccnc2O1` (centres undefined) it was -27.2% (inactive).

In the case of `CN(C)c1ccc(/C=C/c2ccnc3ccccc23)cc1`, the Potency was 13 µM (active). Still for that read-out and setting: the same measure for `COc1ccc(C(=O)c2sc3nc(C)cc(-c4cccs4)c3c2N)cc1`: 18.4 µM (active). Still for that read-out and setting: the same measure for `CC(C)OC(=O)c1c2c(n3ccccc13)C(=O)c1ccccc1C2=O`: 4.61 µM (active). For the molecule `CCc1c(C)nc(SCC(=O)c2cccs2)c(C#N)c1C`, the max response was 0.208% (inactive). On the same count and under the same terms, in the case of `CCOC(=O)c1ccc(N=Nc2c(C)c(C#N)c(O)[nH]c2=O)cc1` it was -0.299% (inactive). On to `CC(=O)/C(=C\N(C)C)Sc1ccc(Cl)cc1`, for which the max response is 1.31% (inactive). Consider `CCCn1c(C2CCCN2c2nc(-c3cccc(Br)c3)cs2)nc2ccccc21` (centres undefined), for which the max response was 2.76% (inactive). As for `C=C(C)CNC(=S)N/N=C1\CCCCc2ccccc21`, the max response was 0.867% (inactive). For `CC[n+]1ccc(/C=C2\Sc3ccccc3N2CCCS(=O)(=O)[O-])c2ccccc21`, the max response is -17.2% (inactive). Regarding `O=C(Nc1cc(Cl)ccc1-n1cncn1)c1ccc([N+](=O)[O-])s1`, the Potency is 15.8 µM (active). As for `CCN(c1ccc(NC(=O)CCc2nc3sc4c(c3c(=O)[nH]2)CCCC4)cc1)C(C)C`, the max response is -16.9% (inactive).

For the molecule `CCOC(=O)c1c(C)sc(-c2c(-c3ccccc3)[nH]c3[nH]c(=O)[nH]c(=O)c23)c1O`, the max response was -22.6% (inactive). With `O=C(C[n+]1cccc2cc(Cl)ccc21)c1ccc(I)cc1`, the Potency is 20.6 µM (active).

Regarding `CC1Cc2cc(S(=O)(=O)CCC(=O)NCc3ccc(Cl)cc3)ccc2N1C(=O)C1CC1` (centres undefined), the max response was -29.5% (inactive). As for `CCN(CC)S(=O)(=O)c1cc([N+](=O)[O-])ccc1N=Nc1c(O)[nH]c2ccccc12`, the Potency was 16.4 µM (active). For the molecule `Cc1ccc2[nH]c(C(=O)NN=C3CCCCC3)c(-c3ccccc3)c2c1`, the max response was 0.516% (inactive). For the molecule `N#Cc1cccc(NC(=O)CSc2ccc3c4c(cccc24)C(=O)c2ccccc2-3)c1`, the Potency was 2.31 µM (active). As to `CCCCN1C(=O)/C(=C/C=C2\Oc3ccccc3N2CC)SC1=S`, the max response is -1.16% (inactive). Same read-out and setting: the same measure for `CN(C)c1ccc2nc3c(=O)[nH]c(=O)nc-3n(CC(O)C(O)C(O)CO)c2c1` (centres undefined): -2.88% (inactive). Consider `COc1ccc(N=Cc2sc(O)c3ccccc23)cc1`, for which the Potency was 8.86 µM (active).

In the case of `COC(=O)Cn1c(C)c(/C=C/c2cc[n+](C)cc2)c2ccccc21`, the Potency was 18.4 µM (active). On to `COc1ccc(NC(=O)CSc2ccc3c4c(cccc24)C(=O)c2ccccc2-3)cc1`, for which the Potency is 8.2 µM (active).

For `O=c1[nH]c2cc(Br)cnc2nc1/C=C(\O)c1ccc(F)cc1`, the Potency was 13 µM (active). `O=C(NC(=S)Nc1ccc(-c2ccccc2)cc1)c1ccccc1`: the max response was 1.35% (inactive).

In the case of `COc1ccccc1CNC(=O)c1ccc2nc3[nH]c4ccccc4c3nc2c1`, the max response is -25.8% (inactive).

`O=C(Nc1ncc(Cc2ccc(SC(F)F)cc2)s1)c1ccccc1`: the max response was -6.02% (inactive). As for `CC(C)n1cc(/C=C/c2cc[n+](C)cc2)c2ccccc21`, the Potency is 1.4 µM (active). Consider `COc1ccc(-n2c(O)c(/C=N/NS(=O)(=O)c3cccc([N+](=O)[O-])c3)c3ccccc3c2=O)cc1OC`, for which the Potency was 17.7 µM (active).

Consider `CCn1c2ccccc2c2cc(NC(=O)c3ccc(=O)oc3)ccc21`, for which the max response is -28.9% (inactive).

On to `COc1ccccc1N=C1NC(=O)/C(=C/c2ccc(N(C)C)cc2)S1`, for which the Potency is 4.11 µM (active). For the molecule `O=C1OC(/C(=C\Nc2cc(Cl)ccc2O)[N+](=O)[O-])c2ccccc21` (centres undefined), the max response is -13.5% (inactive).

With `COc1ccc(C(=O)Nc2cccc(/C=C/c3nc4ccccc4c(=O)[nH]3)c2)cc1`, the Potency was 12.5 µM (active). Same read-out and setting: the same measure for `O=[N+]([O-])c1ccc(C2=NN(c3ccccc3)C(c3ccco3)C2)cc1` (centres undefined): 1.25 µM (active). As to `CN(C)c1ccc(/C=C/c2ccnc3c(N)cccc23)cc1`, the Potency was 16.4 µM (active). As for `CCCN1CCc2c(sc(NC(=O)c3ccc(S(=O)(=O)N(C)c4ccccc4)cc3)c2C(N)=O)C1`, the Potency was 20.6 µM (active).
